Shown are actives, neighbours in structure and some others; about 4.5% of the full set was active somewhere.
DAX1 inh-1: blocks DAX1 repression of SF-1 activated StAR promoter; inhibition, % at 6.8 µM; HEK293T StAR-luciferase reporter, SF-1/DAX-1 repression relief; actives 1.1% (n = 370,000);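 active = inhibition above the mean over all tested compounds plus 3 SD, cut at about 3.6% in these data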;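 note: 0% = DAX-1 cells with DMSO and 100% = cells lacking DAX-1 with DMSO; higher inhibition means more luminescence from relief of DAX-1 repression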
hgDAF-12 ag: agonists of H. glycines DAF-12 nuclear receptor; HEK293 GAL4-hgDAF12 UAS-luciferase reporter, agonist luminescence; normalized to butyrate control; activation, % at 6.8 µM; actives 1.8% (n = 370,000); AID 687014;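 active = activation above a cutoff set at the mean of all screened compounds plus 3 SD, cut at about 10% in these data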;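 note: 0% = DMSO wells and 100% = sodium butyrate wells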
ssDAF-12 act: activates DAF-12 receptor from parasite S. stercoralis. HEK293 ssDAF-12/GRIP1 lit1-tk-luc reporter, luminescence; % of 3 µM dafachronic acid response. AID 652126. actives 1% (n = 370,000). activation, % at 6.8 µM;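 active = activation above the mean over all tested compounds plus 3 SD, cut at about 0.9% in these data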;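 note: 0% = DMSO-only wells and 100% = 3 µM delta7-dafachronic acid wells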
DAX1 inh-2: inhibitors of human orphan nuclear receptor DAX1 (NR0B1) | P51843 | HEK293 Gal4-DAX1 luciferase reporter, luminescence | inhibition, % at 6.75 µM | actives 0.99% (n = 340,000);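 active = inhibition above the mean over all tested compounds plus 3 SD, cut at about 4.2% in these data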;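 note: 0% = DAX1-transfected cells with DMSO and 100% = empty-vector control cells with DMSO; inhibition shows as a rise in luminescence from relieved DAX1 repression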
Target sequence (P51843 207-470 limits assumed): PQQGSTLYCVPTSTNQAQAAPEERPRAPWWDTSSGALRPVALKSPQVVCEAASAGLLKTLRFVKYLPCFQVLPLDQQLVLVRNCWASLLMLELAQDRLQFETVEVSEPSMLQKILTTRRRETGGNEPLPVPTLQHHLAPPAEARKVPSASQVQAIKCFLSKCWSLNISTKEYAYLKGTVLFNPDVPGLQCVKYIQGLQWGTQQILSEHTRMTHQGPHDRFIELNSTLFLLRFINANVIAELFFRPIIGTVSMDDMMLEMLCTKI
hcDAF-12 act: activators of H. contortus DAF-12 nuclear receptor. activation, % at 6.8 µM. actives 1.4% (n = 370,000). HEK293 hcDAF-12 lit1-tk-luc reporter, luminescence; 0% DMSO, 100% Δ7-dafachronic acid;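 active = activation above the mean of all tested compounds plus 3 SD, cut at about 5.5% in these data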;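 note: 100% = response to 3 µM Δ7-dafachronic acid high control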
FXN GAA850 act: increases GAA850 frataxin promoter reporter activity; HEK293 lucGAA850 FXN promoter luciferase reporter, 24 h; percent of 10 µM SAHA response; activation, % at 6 µM; actives 0.56% (n = 360,000); AID 540364;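 active = activation above the average of all compounds screened plus 3 SD, cutoff fixed separately per campaign, cut at about 7.5% in these data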;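 note: 0% = DMSO wells and 100% = 10 µM SAHA wells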
* hit, by the source's call; nt = no result shown.

SMILES | DAX1 inh-1 | hgDAF-12 ag | ssDAF-12 act | DAX1 inh-2 | hcDAF-12 act | FXN GAA850 act
COC(=O)[C@]12C[C@H](CC(=O)N3CCC(c4ccccc4)CC3)C(=O)N(Cc3ccco3)C1=C[C@H](C(C)(C)C)O[C@@H]2C | -1 | 4 | -2 | nt | 0 | nt
CC1CCc2c(sc(NC(=O)c3nc4ncccn4n3)c2C#N)C1 (stereo unspecified) | 0 | 4 | -1 | 4.4* | -2 | 3
C=CCSc1[nH]c(=O)cc(C)c1C(N)=O | 0 | -1 | 0 | 5.1* | -1 | -3
O=[N+]([O-])c1ccc(S(=O)(=O)NN=Cc2ccc3c(c2)OCO3)cc1 | 0 | 1 | -1 | 1 | 0 | 1
O=C(O)CC/C(=N\NC(=O)c1ccccc1)c1cccs1 | 1 | 11* | -1 | 2 | 0 | 6
O=C(CCC(=O)c1cccs1)NCC(=O)Nc1ccc(F)c(F)c1F | 0 | 5 | -1 | 0 | -2 | 2
Cc1ccc(NC(=O)c2ncn(CCCNCC3CCCCC3)n2)cc1C | 3.9* | 7 | 0 | 0 | -1 | 0
COc1cccc(NC(=O)C2=COCCO2)c1 | 3.7* | 2 | -1 | 3 | 4 | 6
O=C(Nc1nc2ccccc2[nH]1)c1ccc([N+](=O)[O-])cc1 | 2 | 9 | -1 | 1 | 4 | 3
NNc1ccc(Cc2ccc(Cl)cc2Cl)nn1 | -1 | 1 | -1 | -1 | 0 | 1
CC1(C)CC(=O)N(Cc2ccccc2)C(=O)C1 | -1 | -2 | -1 | 4.5* | 1 | 2
O=C(Nc1ccc(Cl)c(Cl)c1)C1CCN(c2ncccn2)CC1 | -1 | 6 | -1 | nt | -2 | nt
Cc1cccc(NC(=O)CCS(=O)(=O)c2ccccc2)c1C | 0 | 2 | -1 | nt | -1 | nt
Cc1cc(/C(N)=N/OC(=O)c2ccc(Cl)cc2)no1 | 2 | 11* | 0 | nt | 4 | 3
COC[C@H]1CCCN1c1cccc2c1S(=O)(=O)N1CC[C@H](C1)O2 | 0 | 2 | 0 | nt | -1 | nt
O=C(Nc1ccc2c(c1)OCCO2)C(c1ccnc2ccccc12)n1c(=O)c(-c2ccco2)nc2ccccc21 (stereo unspecified) | 3 | 7 | 1.5* | nt | 5 | nt
Cc1ccc(-n2ncc(Cl)c2C(=O)NCc2ccccc2)cc1 | 1 | 4 | -1 | 1 | 5 | 7
c1cnc2c(C3NCCc4c3[nH]c3ccccc43)cccc2c1 (stereo unspecified) | nt | nt | nt | 5.0* | nt | -6
CCOc1cccc2sc(N(CCN(CC)CC)C(=O)c3ccc(S(=O)(=O)N4CCCCC4)cc3)nc12 | 0 | 0 | 2.0* | -1 | 0 | 2
Cc1occc1C(=O)Nc1cnn(CCCC(=O)O)c1 | 0 | 3 | 0 | 1 | 1 | 0
C=CCNC(=O)c1ccccc1NS(=O)(=O)c1ccccc1 | 0 | -1 | -1 | -1 | -1 | 1
COC(=O)c1ccc(CSc2nc3ccccc3o2)cc1 | 2 | 10 | 1 | -1 | 2 | 2
C/C(=C\c1ccccc1)C(=O)Nc1ccc(Cl)cn1 | 3 | 12* | 0 | 1 | 5.6* | 3
O=C(NNC(=S)NC(=O)c1sc2ccccc2c1Cl)c1ccc(Cl)cc1 | 1 | 3 | 1.2* | 1 | 5 | 2
COc1ccc(/C=N/NC(=O)CSCC(=O)Nc2ccccc2)cc1OC | 1 | 0 | -1 | 1 | -2 | 1
SMILES | DAX1 inh-1 | hgDAF-12 ag | ssDAF-12 act | DAX1 inh-2 | hcDAF-12 act | FXN GAA850 act
Cc1ccc(S(=O)(=O)N2CCCN(C(=O)c3cc4ccccc4[nH]3)CC2)cc1 | 0 | 4 | 0 | 1 | 5.8* | 2
O=C(O)c1ccc(N/N=C/C=C/c2ccccc2[N+](=O)[O-])cc1 | 4 | 12* | 3.6* | 1 | 5 | 7
Cc1nn(-c2nc3ccccc3s2)c(N)c1-c1ccc(Cl)cc1 | 0 | 2 | 0 | 1 | -2 | 3
Cc1cc(C)cc(N(CC(=O)NC2CCC(C)CC2)S(=O)(=O)c2ccc(C)c(C)c2)c1 (stereo unspecified) | 2 | 5 | 0 | nt | -1 | nt
C=CCn1c(SCC(=O)c2ccc(F)cc2)nnc1-c1ccc(F)cc1 | 0 | 3 | -1 | nt | -3 | nt
CCCOc1ccc(-c2cn3ccccc3n2)cc1[N+](=O)[O-] | 2 | 12* | -1 | 0 | 0 | 7

Screens: PubChem, The Scripps Research Institute Molecular Screening Center
